Screens (PubChem)
Compounds with a hit are over-represented: about 21% of the library has one in this group of screens.
NS1 inh: qHTS Assay for Inhibitors of Influenza NS1 Protein Function | Potency, µM (titrated, usually from 46.1 µM), inactives show top-dose activity, positive = more growth | actives 0.4% (n = 270,000); calls by dose curve; note: potency is the fitted concentration of half-maximal effect; actives are rising curves; nearly all actives have a fitted effect of over 50% in size
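Compounds were scored for reversing the slow growth caused by influenza A NS1 in S. cerevisiae, measured by optical density at 600 nm. Assay medium contained 2% galactose at pH 6.0; NS1-free yeast of the same strain were the positive control.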
Pf growth 96h: Primary qHTS for delayed death inhibitors of the malarial parasite plastid, 96 hour incubation; Potency, µM (highest dose often 28.7 µM), for the others: top-dose activity change, negative = inhibition, hits mostly inhibitors; AID 504834, 2011; actives 6.9% (n = 320,000); P. falciparum luciferase reporter growth, 96 h; note: potency is the fitted concentration of half-maximal effect; % is set by controls: 0 for no effect and ±100 for the full control effect
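Two parasite generations (96 h, 37 C, 5% CO2) of compound exposure in infected erythrocytes (0.05% parasitemia, 2% hematocrit). Luciferase-reporter P. falciparum; decreased luminescence indicates inhibited growth, aimed at apicoplast-acting delayed death.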
Cycloheximide cs: Cycloheximide Counterscreen for Small Molecule Inhibitors of Shiga Toxin; max response, %; cell reporter, cycloheximide protein synthesis inhibition counterscreen; actives 12% (n = 300,000); in the data active = max response mostly above about 13%, no sharp cut-off; inactive = mostly below about 14%; note: read at 38.3 µM for the half of the compounds with a filed dose; 0% is about no effect
Sm TGR inh: qHTS Assay for the Inhibitors of Schistosoma Mansoni Peroxiredoxins; purified TGR, DTNB reduction, TNB absorbance 405 nm; Potency, µM (series often up to 114 µM), for inactives: top-dose activity change, negative = inhibition, most hits filed as inhibitors; actives 3% (n = 360,000); note: potency is the fitted concentration of half-maximal effect; % is set by controls: 0 for no effect and ±100 for the full control effect; nearly all actives have a fitted effect of over 60% in size
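TGR 20 nM + NADPH 100 uM (dispensed conc.), cpd preinc 15 min RT; start with NADPH (500 uM addition) then DTNB (15 mM addition). Kinetic TNB absorbance, 405 nm filter. Four-parameter Hill fit across titration.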
Pf growth 48h: Primary qHTS for delayed death inhibitors of the malarial parasite plastid, 48 hour incubation. AID 504832, 2011. P. falciparum luciferase growth in erythrocytes, 48 h. Potency, µM (series often up to 28.7 µM), without a hit: top-dose activity change, negative = inhibition, usual class: inhibitors. actives 5.9% (n = 310,000); note: potency is the fitted concentration of half-maximal effect; % is set by controls: 0 for no effect and ±100 for the full control effect
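Here the parasites carry a stable luciferase gene and grow inside erythrocytes in Albumax-based RPMI medium with compound for one erythrocytic cycle. Activity is scored as loss of luminescent signal.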
Shiga toxin inh: A qHTS for Small Molecule Inhibitors of Shiga Toxin; Vero cells, Shiga toxin protein synthesis inhibition reporter; inhibition, % at 38.7 µM; actives 9.2% (n = 290,000); AID 2315, 2010; in the data active = inhibition mostly above about 28%, no sharp cut-off; inactive = mostly below about 43%; note: 0% is about no effect
* = called active by the depositor; ! = not confirmed by another sample; [ ] = remark or other dose. Unless noted, calls come from the whole dose curve; as a rule, active = well fitted curve in the direction sought with a large enough effect; inconclusive = small, poorly fitted or top-dose-only effect, or another doubt; inactive = no such curve, though single readings can be large; an effect the other way counts as inactive or inconclusive.

O=C(NCCCOc1cccc(CN2CCCCC2)c1)c1ccc(Cl)c(Cl)c1 was read as NS1 inh -12.1%, Pf growth 96h 2.33µM*, Cycloheximide cs -4.5, Sm TGR inh -12.0%, Pf growth 48h inconclusive and Shiga toxin inh -6.0.
For COc1ccc(CNC(=O)COC(=O)c2ccco2)cc1 the results were NS1 inh 4.5%, Pf growth 96h -0.5%, Cycloheximide cs 11.3, Pf growth 48h 10.5% and Shiga toxin inh 33.6.
`CCOc1ccc(N2CC(C(=O)N3CCCC3)CC2=O)cc1` (stereo unspecified) gave NS1 inh -3.6%, Pf growth 96h 11.7µM*, Cycloheximide cs -5.4, Sm TGR inh 5.7%, Pf growth 48h 11.9% and Shiga toxin inh -9.0.
Cc1ccc(-c2cn3cccnc3n2)cc1NC(=O)c1ccc(Br)o1 was read as NS1 inh -46.9%, Pf growth 96h inconclusive, Cycloheximide cs -1.8, Sm TGR inh -8.4%, Pf growth 48h -14.3% and Shiga toxin inh -5.4.
For CN(C)/C=C/C(=O)c1cc(F)cc(C(F)(F)F)c1 the results were NS1 inh -3.1%, Pf growth 96h 9.6%, Cycloheximide cs 1.1, Pf growth 48h -0.9% and Shiga toxin inh -1.3.
`O=C(Nc1ccncc1)c1cccc(F)c1` gave NS1 inh -0.3%, Cycloheximide cs -1.3, Sm TGR inh -14.4%, Pf growth 48h inconclusive and Shiga toxin inh 1.0.
`CC(C)(C)c1cc[n+](C2=C([O-])c3ccccc3C(=O)/C2=N\S(=O)(=O)c2cccs2)cc1` gave NS1 inh -5.7%, Pf growth 96h 2.08µM*, Cycloheximide cs 40.6*, Sm TGR inh -27.6%, Pf growth 48h 1.31µM* and Shiga toxin inh 72.9*.
CCCCCc1cc(=O)oc2c(C(CCN3CCCCC3)c3ccc(OC)cc3)c(OC)cc(OC)c12 (stereo unspecified) was read as NS1 inh 7.1%, Pf growth 96h 2.62µM*, Cycloheximide cs -14.0, Sm TGR inh -20.5%, Pf growth 48h 3.29µM* and Shiga toxin inh -18.2.
Cn1c(/C=C/c2ccc(Cl)cc2Cl)c([N+](=O)[O-])c(=O)n(C)c1=O was read as NS1 inh -2.3%, Pf growth 96h 41.8%, Cycloheximide cs -1.1, Sm TGR inh 3.8%, Pf growth 48h 4.65µM* and Shiga toxin inh -4.5.
Screening COC1CCN(Cc2cn(Cc3ccccc3)nc2-c2cc3ccccc3o2)CC1 returned NS1 inh -5.0%, Pf growth 96h 10.4µM*, Cycloheximide cs -2.9, Sm TGR inh 3.1%, Pf growth 48h 10.4µM* and Shiga toxin inh -4.5.
For Cc1ccc(NC(=O)c2cc3ccccc3cc2O)cc1 the results were NS1 inh -30.9%, Pf growth 96h inconclusive, Cycloheximide cs 40.4*, Sm TGR inh -2.7%, Pf growth 48h inconclusive and Shiga toxin inh 78.8*.
`Cc1c(C(=O)N2CCC(C)CC2)c(S(=O)(=O)Nc2cccc(C(F)(F)F)c2)c(C)n1C` gave Sm TGR inh 5.8%.
For CCCCn1c(O)c(N=NC(=O)c2ccco2)c2ccccc21 the results were NS1 inh 2.4%, Pf growth 96h inconclusive, Cycloheximide cs 65.9*, Sm TGR inh 2.1%, Pf growth 48h inconclusive and Shiga toxin inh 86.0*.
`CC/C(=N\NC(=O)c1ccc(N(C)C)cc1)c1ccccc1` gave NS1 inh 8.5%, Pf growth 96h 57.4%, Cycloheximide cs 12.7, Sm TGR inh -0.6%, Pf growth 48h 12.1% and Shiga toxin inh 32.8*.
`O=C(CSc1nc2sc3c(c2c(=O)[nH]1)CCCC3)Nc1ccccc1F` gave Sm TGR inh -0.2%.
`S=C(Nc1cccc(Cl)c1)NC1CC2CCCC(C1)N2C1CCCC1` (stereo unspecified) gave NS1 inh -2.8%, Pf growth 96h inconclusive, Cycloheximide cs -3.0, Sm TGR inh -14.4%, Pf growth 48h 3.29µM* and Shiga toxin inh -9.3.
For O=C(c1ccccc1)c1ccc(OCC(=O)N2CCOCC2)cc1 the results were Pf growth 96h 46.4%, Cycloheximide cs 16.7, Sm TGR inh 4.7%, Pf growth 48h 27.5% and Shiga toxin inh 46.0*.
`O=C(O)c1cccc(N=Nc2c(O)[nH]c(=O)[nH]c2=O)c1` gave NS1 inh -2.8%, Pf growth 96h 92.4%, Cycloheximide cs 2.2, Sm TGR inh 3.0%, Pf growth 48h 136.4% and Shiga toxin inh 6.1.
For CCN(Cc1ccccc1)Cc1nnnn1Cc1ccccc1 the results were NS1 inh -10.1%, Pf growth 96h 20.0%, Cycloheximide cs 7.2, Pf growth 48h -18.0% and Shiga toxin inh 3.3.
For O=C(NCCCN1CCN(c2ccccc2F)CC1)C1CC(=O)N(C2CCCC2)C1 (stereo unspecified) the results were NS1 inh 5.2%, Pf growth 96h 11.7µM*, Cycloheximide cs -7.4, Sm TGR inh 2.3% and Shiga toxin inh -6.4.
`CC(=O)c1nnn(-c2cccc(C#N)c2)c1C` gave NS1 inh 4.0%, Pf growth 96h 10.9%, Cycloheximide cs -2.0, Sm TGR inh 7.4%, Pf growth 48h 20.3% and Shiga toxin inh -5.4.
CNC(=O)/C(C#N)=C/c1ccc(OCCOc2ccccc2)cc1 was read as NS1 inh -3.0%, Pf growth 96h 59.6%, Cycloheximide cs 10.5*, Sm TGR inh -8.7%, Pf growth 48h 13.8% and Shiga toxin inh 14.9.
Screening CC(=O)NC(=S)Nc1cccc([N+](=O)[O-])c1 returned NS1 inh 6.5%, Pf growth 96h 15.3%, Cycloheximide cs -3.0, Sm TGR inh -17.2%, Pf growth 48h 7.4% and Shiga toxin inh -7.1.
Cc1ccc(NC(=O)c2ccc3ncsc3c2)cc1S(=O)(=O)N(C)C was read as NS1 inh 2.3%, Pf growth 96h 244.8%, Cycloheximide cs 69.5*, Sm TGR inh 6.0%, Pf growth 48h 121.2% and Shiga toxin inh 146.4*.
For O=C(c1ccc(OCC2CCCO2)cc1)N1CCc2ccccc2C1 (stereo unspecified) the results were Pf growth 96h 41.0%, Cycloheximide cs 29.8*, Sm TGR inh -7.4%, Pf growth 48h 2.5% and Shiga toxin inh 56.3*.
COc1ccccc1-c1ccc(SCc2cccc(C)c2)nn1 was read as Pf growth 96h 11.7µM*, Cycloheximide cs 22.7*, Sm TGR inh 4.3%, Pf growth 48h 10.4µM* and Shiga toxin inh 29.3.
Cc1ccc(N(Cc2cc(=O)[nH]c3ccccc23)C(=O)C(C)C)c(C)c1 was read as NS1 inh 10.7%, Pf growth 96h -18.7%, Cycloheximide cs -6.0, Sm TGR inh 14.9%, Pf growth 48h inconclusive and Shiga toxin inh -6.7.
`CC(=O)Nc1ccc(S(=O)(=O)Nc2ncccn2)cc1` gave NS1 inh 14.2%, Pf growth 96h 0.0%, Cycloheximide cs -1.9, Sm TGR inh -4.7%, Pf growth 48h 5.7% and Shiga toxin inh -10.0.
